# “And” between values parts separate entries of the source, which are not always exact repeats. Identical values can stand only once. Compounds without any hit were thinned out: in the full panel of roughly 79,000, 15% have a hit. A number with no mark means an inactive call. The source made the active and inactive calls. Rule as the data show it: active = growth inhibition above about 70%; inactive = the rest.
# Tests used:
# [1] = NCI Yeast Anticancer Drug Screen. Data for the rad50 strain (AID 155);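 also: 0% = growth of vehicle-only cultures of the same strain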; conditions: S. cerevisiae rad50 strain growth inhibition, stronger effect = higher value; at 50.0 µM unless noted
# Outline: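 Growth of the mutant yeast was measured after compound exposure and referenced to vehicle-treated cultures.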
# [2] = NCI Yeast Anticancer Drug Screen. Data for the mec2-1 strain (AID 157); conditions: S. cerevisiae mec2-1 strain, stronger effect = higher value; at 50.0 µM unless noted
# Outline: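 Compounds were applied to mec2-1 yeast cells. Their growth was then compared with that of vehicle-treated cultures to give growth inhibition.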
# [3] = NCI Yeast Anticancer Drug Screen. Data for the sgs1 mgt1 strain (AID 161);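 also: 0% = growth of cultures given vehicle only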; conditions: S. cerevisiae sgs1 mgt1 strain, stronger effect = higher value; at 50.0 µM unless noted
# Outline: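 Percent growth inhibition was derived by comparing compound-exposed mutant yeast with vehicle-exposed cultures. The strain carries alterations in DNA damage repair.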
# [4] = NCI Yeast Anticancer Drug Screen. Data for the cln2 rad14 strain (AID 165);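 also: 0% = growth equal to vehicle treated cultures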; conditions: S. cerevisiae cln2 rad14 strain, stronger effect = higher value; at 50.0 µM unless noted
# Outline: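 Strain: cln2 rad14 yeast, altered in cell cycle control and DNA damage repair. Read-out: growth inhibition vs vehicle.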
# [5] = NCI Yeast Anticancer Drug Screen. Data for the bub3 strain (AID 167); conditions: S. cerevisiae bub3 mutant strain, stronger effect = higher value; at 50.0 µM unless noted
# Outline: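 Whole-cell yeast assay. The mutant strain was incubated with compounds, and growth inhibition was determined by comparison with vehicle-treated cells.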
# [6] = NCI Yeast Anticancer Drug Screen. Data for the mlh1 rad18 strain (AID 175); conditions: S. cerevisiae mlh1 rad18 strain growth inhibition, stronger effect = higher value; at 50.0 µM unless noted
# Outline: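 A repair-deficient yeast strain is exposed to test compound, and growth is scored relative to vehicle-treated controls.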
Compound,growth inhibition [1],growth inhibition [2],growth inhibition [3],growth inhibition [4],growth inhibition [5],growth inhibition [6]
CCCC(=O)CC(=O)Nc1ccccc1,2.9%,-6.3%,-14.9%,-23.9%,-17.6%,11.2%
CCOc1ccccc1NC(=O)C(=O)C(C(=O)c1ccc2ccccc2c1)C1OC(=O)c2ccccc21 (stereo not given),-4%,4.35%,13.6%,-50%,12.5%,0.45%
CC(O)CNc1nc(N)[nH]c(=O)c1[N+](=O)[O-] (stereo not given),4.45%,2.35%,1.45%,-41.5%,-9.95%,-1.6%
CCCCCCCCCCCCNCCC(=O)O,25%,-19%,42.1%,14.6%,50.5%,36.5%
CCCCC(OC(=O)c1ccccc1)c1cc(OC(=O)c2ccccc2)c2c(c1OC(=O)c1ccccc1)CC(C)=C(C)C2 (stereo not given),84% (active),49.6%,99% (active),53.4%,48.2%,56.2%
CNC(=O)NC(c1ccc(F)cc1)c1cc2c(cc1O)OCO2 (stereo not given),-2.2%,-16.4%,-2.4%,12.6%,-1.8%,12.4%
O=[N+]([O-])c1ccc(N/N=C2/CC3CCC2C3)c([N+](=O)[O-])c1 (stereo not given),-4.3%,-21.4%,0.8%,-7.05%,5.6%,0.55%
COC(=O)C(Cc1nc2ccc(Cl)cc2[nH]c1=O)/C(=N\N)C(=O)Nc1cc(C)c(Cl)cc1S(=O)(=O)O (stereo not given),24.9%,-2%,5.5%,-70.3%,-3.35%,5.95%
CC(C)N1CCN(c2ccncc2S(=O)(=O)N2CCCC2)CC1,2.7%,4.8%,-4.65%,-33.9%,1.35%,8.4%
CCC(O)c1ccc(OCc2ccccc2)c(OC)c1 (stereo not given),7.35%,-2.1%,24.6%,-43.1%,-4.05%,2.25%
NNc1nc(NCc2ccco2)c2[nH]cnc2n1,-10%,-7.95%,1.5%,2.45%,2.5%,12.8%
Cc1ccc(NC(=O)C2CCCCC2)cc1,5.85%,3.3%,-6.6%,10.6%,-6.25%,-1.6%
COc1cc2c(cc1OC)[C@H](c1cc(OC)c3c(c1)OCO3)[C@H]1C(=O)OCC1C2 (stereo not given in full),11.4%,-0.1%,0.2%,4.85%,30.6%,15.4%
CSc1ccc2nncc(SC)c2c1,64.2%,7.05%,12.9%,40.1%,18%,40.9%
COc1cc(Nc2cnc3cc(C(F)(F)F)ccc3n2)cc(OC)c1OC,16.9%,0.95%,21.9%,12.2%,-14.1%,-1.55%
CCC(C)(CC)c1ccc(C)cc1OC,-4.9%,8.15%,-7.1%,18.6%,24.6%,6.9%
CCCCCCCCCOc1ccc(C=Nc2ccc(C)cc2)cc1,-4.3%,7.8%,-2.55%,-18.9%,-10.9%,-4.65%
COC(=O)c1cccc(C(=O)OC)c1,-33.1% and 14.2%,-3.45% and -1.6%,-14.4% and 18.8%,5.2% and -1.7%,-1.9% and 19.4%,3.75% and 15.4%
CN(C)C(C#CCO)c1ccccc1 (stereo not given),-30.5%,-13.2%,1.45%,-3.55%,-9.7%,4.8%
CC(=O)Nc1ccccc1C(C#N)Cc1ccccc1 (stereo not given),13.3%,5.55%,14.1%,-32.4%,1.15%,8.95%

Compound,growth inhibition [1],growth inhibition [2],growth inhibition [3],growth inhibition [4],growth inhibition [5],growth inhibition [6]
O=C(O)C1C2CCCC21 (stereo not given),-10.8%,30.2%,-4.75%,25.9%,2%,0.8%
C=C(C)C(C)/C(C)=N/NC(N)=O (stereo not given) (tested in a mixture with another compound),6.85%,3.3%,-5.75%,10.4%,10.6%,-15.8%
CCCCCOC1OC(=O)C(Cl)=C1Cl (stereo not given),65.3%,36.7%,63.2%,61.7%,54.8%,44%
CCCNCCCCCCNc1cc(OC)cc2cccnc12,54.9%,6.05%,39.7%,63.4%,31.9%,54.3%
O=C(O)COc1ccc(C2CCc3ccccc32)cc1 (stereo not given),19.7%,7.3%,-3.85%,16%,8.25%,0.7%
Cc1ccc(NC(=O)c2cccc(OP(=O)(O)Nc3ccc(C)cc3)c2)cc1,-13.7%,2.7%,2.8%,17%,-0.95%,-17%
CCOC(=O)C(=CNC(=S)N=Nc1c(O)[nH]c2ccccc12)C(=O)OCC,-58.4%,-69.2%,-45%,2.85%,-36.9%,-25.8%
O/N=C/c1ccco1,1.2%,-9.85%,7.75%,-1.15%,-6.55%,16.1%
O=C(Cc1cccnc1)c1cccnc1,-52.3%,-18.9%,-8.15%,-11.9%,-15%,-7.55%
CCCCN(CCCC)C(=O)C(=O)C(C(=O)c1ccc(OC)cc1)c1ccc(OC)cc1 (stereo not given),-8.95%,-1.5%,-11.8%,-10.3%,14.1%,-3.95%
CCCCCCC(O)C[N+](=O)[O-] (stereo not given),0.3%,-28.9%,-11.8%,-5%,-2.75%,-3.9%
C=C(C)C1CCC2(C)CCC(=O)C(C)=C2C1 (stereo not given),3.15%,1.35%,-5.75%,-19.7%,-6.1%,-4.15%
Oc1ccc(Br)cc1/C=N/N1CCN(/N=C/c2cc(Br)ccc2O)CC1,22.9%,6.2%,35.2%,14.9%,1.7%,25.1%
CC12C=CC(=O)C(O)C1CC=CC2 (stereo not given),12.6%,14.3%,4.3%,6.05%,11.4%,8.95%
C=C1C(=O)OC2/C=C(\C)C(O)/C=C\C(C)(O)CC(OC(=O)/C(C)=C/C)C12 (stereo not given),-18%,-37.6%,-3.15%,-2%,-34.8%,-26.8%
CN1C(=O)C/C(=C/[N+](=O)[O-])c2ccccc21,3.5%,-1.05%,4.2%,8.05%,3.3%,-18.9%
CC1CC(OCCO)CC(C)(C)C1 (stereo not given),13%,0.5%,6.95%,-8.8%,14.9%,7.2%
COc1cc([N+](=O)[O-])c(S(=O)(=O)O)cc1NS(=O)(=O)c1ccc(C)cc1,7.8%,16.6%,22%,3.95%,1.4%,10.2%
O/N=C1\c2ccccc2-c2cccc(Br)c21,0.25%,2.9%,4.55%,-40.6%,-9.6%,5.45%
Cc1cc(=O)[nH]c(N/N=C/C=C/c2ccccc2)n1,-35.4%,-25.7%,-17.1%,-15.8%,-15.8%,-25.9%
